Measured values as given in PubChem BioAssay (NCATS).
Results filed as inconclusive are left out. A number with no mark means an inactive call. The call rests on the fitted dose curve; in most records, active means well fitted cell-killing curve with a large enough effect; inconclusive means small, poorly fitted or top-dose-only effect; inactive means flat fitted curve, though single readings scatter.

Assay: qHTS of pediatric cancer cell lines to identify multiple opportunities for drug repurposing: Primary screen for U-2 OS cells (AID 1347096);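 further: plate controls were DMSO wells for no effect and bortezomib positive control wells for full effect; nearly all actives have a fitted effect of over 50% in size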
Settings: U-2 OS viability, CellTiter-Glo luminescence, 48 h; series mostly up to 46 µM; activity change, negative = cytotoxic: at the top concentration
Procedure, shortened: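 Cells (500-1,000/well) rested 5 h, then received compounds for 48 h; metabolically active cells were measured by CellTiter-Glo luminescence. Final concentrations spanned up to 46 µM (MIPE, 11-point) or 0.59 nM-46 µM (NPC, 8-point) in primary screens, 11-point in follow-ups.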

Row | SMILES | activity change, negative = cytotoxic [%]
1 | CC(=O)Nc1ccc(OC(=O)c2ccccc2OC(C)=O)cc1 | 0.85
2 | CN(C)C(=O)Nc1ccc(Cl)c(Cl)c1 | -5.41
3 | CC(C)Cc1ccc(CC(=O)O)cc1 | 14.1
4 | O=C(O)CCC(=O)Nc1ccc(S(=O)(=O)Nc2nccs2)cc1 | -13.8
5 | CNCCc1ccccn1 | 14.7
6 | CN1CCC(OC(c2ccccc2)c2ccccc2)CC1 | 0.797
